The supplement of paper PMC11732987, “Enantioselective OTUD7B fragment discovery through chemoproteomics screening and high-throughput optimisation” (Communications Chemistry, 2025)

Columns and labels:
Assay in all cases: log2 ratio of Biotin-Ahx-Ub-VS probe labelling (fragment/DMSO); higher = less target engagement (more negative = stronger competition), active = hit call of the paper (q ≤ 0.05, log2 ratio ≤ -1)
Conditions in all cases: compound concentration: 200 uM; treatment time: 3 h
USP34 = USP34 (UniProt Q70CQ2)
Chain of USP34 (Q70CQ2 whole entry, the tested form may be a part): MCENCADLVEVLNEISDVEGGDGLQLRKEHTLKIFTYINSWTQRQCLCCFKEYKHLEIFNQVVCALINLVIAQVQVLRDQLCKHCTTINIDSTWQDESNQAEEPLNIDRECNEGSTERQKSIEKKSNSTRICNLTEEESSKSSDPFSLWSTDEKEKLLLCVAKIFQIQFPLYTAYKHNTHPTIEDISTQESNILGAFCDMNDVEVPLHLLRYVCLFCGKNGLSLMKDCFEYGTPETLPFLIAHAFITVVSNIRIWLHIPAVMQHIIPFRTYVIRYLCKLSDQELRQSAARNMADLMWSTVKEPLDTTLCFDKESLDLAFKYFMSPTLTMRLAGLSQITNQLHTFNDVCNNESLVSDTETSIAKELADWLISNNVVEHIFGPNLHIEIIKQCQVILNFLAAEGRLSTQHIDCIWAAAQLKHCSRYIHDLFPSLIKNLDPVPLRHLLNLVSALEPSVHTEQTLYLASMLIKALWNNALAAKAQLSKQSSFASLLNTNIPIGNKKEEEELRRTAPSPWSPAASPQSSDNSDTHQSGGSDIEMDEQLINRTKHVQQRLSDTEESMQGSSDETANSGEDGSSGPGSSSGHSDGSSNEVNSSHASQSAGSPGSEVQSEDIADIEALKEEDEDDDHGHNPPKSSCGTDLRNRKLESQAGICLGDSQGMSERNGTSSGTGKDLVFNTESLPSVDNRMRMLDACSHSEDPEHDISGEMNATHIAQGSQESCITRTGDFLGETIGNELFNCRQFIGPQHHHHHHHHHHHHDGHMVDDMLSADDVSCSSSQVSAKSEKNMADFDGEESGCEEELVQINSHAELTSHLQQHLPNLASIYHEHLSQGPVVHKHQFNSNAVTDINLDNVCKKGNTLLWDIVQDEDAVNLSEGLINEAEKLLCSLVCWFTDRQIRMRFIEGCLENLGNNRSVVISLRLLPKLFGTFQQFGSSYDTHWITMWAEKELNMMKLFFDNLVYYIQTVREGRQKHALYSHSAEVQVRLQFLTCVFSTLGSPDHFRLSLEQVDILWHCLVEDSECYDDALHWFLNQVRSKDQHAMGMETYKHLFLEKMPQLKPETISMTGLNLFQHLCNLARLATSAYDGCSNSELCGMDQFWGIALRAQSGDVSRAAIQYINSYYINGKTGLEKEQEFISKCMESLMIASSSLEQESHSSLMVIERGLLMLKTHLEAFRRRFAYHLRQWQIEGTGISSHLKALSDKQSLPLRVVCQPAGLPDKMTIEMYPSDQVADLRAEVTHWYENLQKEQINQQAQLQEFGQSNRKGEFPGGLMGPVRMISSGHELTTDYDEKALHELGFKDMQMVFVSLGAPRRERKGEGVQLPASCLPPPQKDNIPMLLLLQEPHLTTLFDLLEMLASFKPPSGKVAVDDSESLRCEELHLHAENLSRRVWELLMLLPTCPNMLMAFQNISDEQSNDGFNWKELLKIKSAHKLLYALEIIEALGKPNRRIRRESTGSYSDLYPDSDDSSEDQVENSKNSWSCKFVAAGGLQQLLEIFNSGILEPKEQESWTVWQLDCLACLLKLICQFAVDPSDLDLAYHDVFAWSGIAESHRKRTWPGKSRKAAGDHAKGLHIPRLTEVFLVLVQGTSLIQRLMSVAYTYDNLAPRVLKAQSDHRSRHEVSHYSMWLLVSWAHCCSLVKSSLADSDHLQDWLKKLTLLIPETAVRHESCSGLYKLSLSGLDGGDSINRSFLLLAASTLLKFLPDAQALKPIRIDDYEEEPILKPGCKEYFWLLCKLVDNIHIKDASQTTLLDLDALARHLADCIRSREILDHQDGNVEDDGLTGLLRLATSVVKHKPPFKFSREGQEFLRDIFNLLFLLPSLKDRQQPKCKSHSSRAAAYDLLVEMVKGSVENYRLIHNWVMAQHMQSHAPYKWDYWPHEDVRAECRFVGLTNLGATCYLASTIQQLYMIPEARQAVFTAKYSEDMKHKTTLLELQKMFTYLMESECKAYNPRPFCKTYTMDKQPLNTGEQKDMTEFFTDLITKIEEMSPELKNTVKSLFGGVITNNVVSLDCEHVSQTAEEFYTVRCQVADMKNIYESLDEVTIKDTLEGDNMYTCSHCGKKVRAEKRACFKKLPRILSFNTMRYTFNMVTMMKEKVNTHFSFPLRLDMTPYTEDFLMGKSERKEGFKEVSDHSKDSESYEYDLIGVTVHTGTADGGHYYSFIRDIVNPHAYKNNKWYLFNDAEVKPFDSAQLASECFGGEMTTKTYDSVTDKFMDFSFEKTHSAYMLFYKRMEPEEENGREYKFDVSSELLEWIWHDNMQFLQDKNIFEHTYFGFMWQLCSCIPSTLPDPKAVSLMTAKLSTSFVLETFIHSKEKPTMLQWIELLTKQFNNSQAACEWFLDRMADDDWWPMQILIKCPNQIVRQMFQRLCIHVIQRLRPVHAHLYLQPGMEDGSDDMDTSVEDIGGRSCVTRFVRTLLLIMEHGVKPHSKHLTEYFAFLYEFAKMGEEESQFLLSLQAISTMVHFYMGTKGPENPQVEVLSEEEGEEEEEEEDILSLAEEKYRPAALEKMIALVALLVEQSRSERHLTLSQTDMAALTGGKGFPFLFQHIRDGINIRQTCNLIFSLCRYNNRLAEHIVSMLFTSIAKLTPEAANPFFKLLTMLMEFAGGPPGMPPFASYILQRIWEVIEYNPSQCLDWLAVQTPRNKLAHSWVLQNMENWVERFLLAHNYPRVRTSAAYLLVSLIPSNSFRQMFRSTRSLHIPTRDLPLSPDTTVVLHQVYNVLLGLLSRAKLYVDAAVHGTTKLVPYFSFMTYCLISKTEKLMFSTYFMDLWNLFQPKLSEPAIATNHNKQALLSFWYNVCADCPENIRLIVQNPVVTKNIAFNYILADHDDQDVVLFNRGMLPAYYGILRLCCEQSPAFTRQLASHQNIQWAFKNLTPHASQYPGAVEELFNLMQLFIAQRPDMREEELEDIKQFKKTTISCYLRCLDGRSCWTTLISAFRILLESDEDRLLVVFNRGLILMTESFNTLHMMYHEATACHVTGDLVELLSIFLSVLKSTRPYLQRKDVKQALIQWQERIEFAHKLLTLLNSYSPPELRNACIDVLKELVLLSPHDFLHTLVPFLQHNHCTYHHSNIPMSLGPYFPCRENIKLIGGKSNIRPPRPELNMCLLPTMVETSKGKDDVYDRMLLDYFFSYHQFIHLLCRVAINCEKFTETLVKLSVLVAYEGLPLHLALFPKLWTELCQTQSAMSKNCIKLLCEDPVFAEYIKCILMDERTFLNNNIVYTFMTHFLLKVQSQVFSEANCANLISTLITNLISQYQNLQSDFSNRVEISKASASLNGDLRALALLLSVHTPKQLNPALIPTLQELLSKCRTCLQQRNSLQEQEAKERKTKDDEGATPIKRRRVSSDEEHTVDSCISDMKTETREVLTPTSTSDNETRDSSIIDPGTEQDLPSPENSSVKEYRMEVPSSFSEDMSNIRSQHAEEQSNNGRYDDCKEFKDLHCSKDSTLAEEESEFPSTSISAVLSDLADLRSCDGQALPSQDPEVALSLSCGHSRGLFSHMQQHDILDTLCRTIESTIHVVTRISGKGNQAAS
Outline: (§1)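 The table lists average log2 ratios of fragment over vehicle, from an unpaired t-test on global-median-normalised Spectronaut label-free quantities. Proteins with ≥2 unique peptides were used. Samples were HEK293T lysate (495 µg) treated in triplicate with fragment at 200 µM or vehicle for 3 h, then with Biotin-Ahx-Ub-VS (0.5 µM final) for 1 h, with labelled DUBs NeutrAvidin-enriched and run by diaPASEF LC-MS/MS.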

USP36 = target: T1, USP36 (UniProt Q9P275)
T1 sequence (whole entry): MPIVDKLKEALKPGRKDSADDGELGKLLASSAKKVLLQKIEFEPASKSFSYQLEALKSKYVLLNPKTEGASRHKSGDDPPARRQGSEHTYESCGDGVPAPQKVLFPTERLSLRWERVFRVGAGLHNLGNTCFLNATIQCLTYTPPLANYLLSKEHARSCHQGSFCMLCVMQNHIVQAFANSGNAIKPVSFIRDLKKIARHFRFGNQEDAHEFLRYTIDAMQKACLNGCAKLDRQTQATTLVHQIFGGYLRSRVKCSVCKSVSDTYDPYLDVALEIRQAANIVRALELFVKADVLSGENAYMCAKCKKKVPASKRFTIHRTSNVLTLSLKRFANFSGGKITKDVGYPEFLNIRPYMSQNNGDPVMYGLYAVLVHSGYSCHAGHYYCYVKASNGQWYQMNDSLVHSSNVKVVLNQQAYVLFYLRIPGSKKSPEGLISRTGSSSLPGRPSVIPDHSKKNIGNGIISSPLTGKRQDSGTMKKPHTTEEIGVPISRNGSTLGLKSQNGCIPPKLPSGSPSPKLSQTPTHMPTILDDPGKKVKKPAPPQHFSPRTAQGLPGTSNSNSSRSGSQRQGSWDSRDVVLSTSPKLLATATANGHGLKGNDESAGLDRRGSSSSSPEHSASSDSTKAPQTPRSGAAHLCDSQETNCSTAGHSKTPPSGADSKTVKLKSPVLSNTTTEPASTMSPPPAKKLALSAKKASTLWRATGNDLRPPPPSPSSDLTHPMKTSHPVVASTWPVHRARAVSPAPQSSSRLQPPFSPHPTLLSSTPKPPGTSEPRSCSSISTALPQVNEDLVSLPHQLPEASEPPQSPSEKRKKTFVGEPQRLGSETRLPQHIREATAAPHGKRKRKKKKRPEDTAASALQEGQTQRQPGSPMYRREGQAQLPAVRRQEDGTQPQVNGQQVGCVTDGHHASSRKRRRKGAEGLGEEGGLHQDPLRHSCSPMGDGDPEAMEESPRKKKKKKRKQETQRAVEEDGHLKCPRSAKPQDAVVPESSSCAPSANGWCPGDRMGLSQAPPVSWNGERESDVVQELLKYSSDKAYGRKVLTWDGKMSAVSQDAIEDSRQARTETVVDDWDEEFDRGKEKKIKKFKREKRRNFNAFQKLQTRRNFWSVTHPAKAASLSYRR
Outline: as §1

USP38 = target: T2, USP38 (UniProt Q8NB14)
T2 sequence (whole entry): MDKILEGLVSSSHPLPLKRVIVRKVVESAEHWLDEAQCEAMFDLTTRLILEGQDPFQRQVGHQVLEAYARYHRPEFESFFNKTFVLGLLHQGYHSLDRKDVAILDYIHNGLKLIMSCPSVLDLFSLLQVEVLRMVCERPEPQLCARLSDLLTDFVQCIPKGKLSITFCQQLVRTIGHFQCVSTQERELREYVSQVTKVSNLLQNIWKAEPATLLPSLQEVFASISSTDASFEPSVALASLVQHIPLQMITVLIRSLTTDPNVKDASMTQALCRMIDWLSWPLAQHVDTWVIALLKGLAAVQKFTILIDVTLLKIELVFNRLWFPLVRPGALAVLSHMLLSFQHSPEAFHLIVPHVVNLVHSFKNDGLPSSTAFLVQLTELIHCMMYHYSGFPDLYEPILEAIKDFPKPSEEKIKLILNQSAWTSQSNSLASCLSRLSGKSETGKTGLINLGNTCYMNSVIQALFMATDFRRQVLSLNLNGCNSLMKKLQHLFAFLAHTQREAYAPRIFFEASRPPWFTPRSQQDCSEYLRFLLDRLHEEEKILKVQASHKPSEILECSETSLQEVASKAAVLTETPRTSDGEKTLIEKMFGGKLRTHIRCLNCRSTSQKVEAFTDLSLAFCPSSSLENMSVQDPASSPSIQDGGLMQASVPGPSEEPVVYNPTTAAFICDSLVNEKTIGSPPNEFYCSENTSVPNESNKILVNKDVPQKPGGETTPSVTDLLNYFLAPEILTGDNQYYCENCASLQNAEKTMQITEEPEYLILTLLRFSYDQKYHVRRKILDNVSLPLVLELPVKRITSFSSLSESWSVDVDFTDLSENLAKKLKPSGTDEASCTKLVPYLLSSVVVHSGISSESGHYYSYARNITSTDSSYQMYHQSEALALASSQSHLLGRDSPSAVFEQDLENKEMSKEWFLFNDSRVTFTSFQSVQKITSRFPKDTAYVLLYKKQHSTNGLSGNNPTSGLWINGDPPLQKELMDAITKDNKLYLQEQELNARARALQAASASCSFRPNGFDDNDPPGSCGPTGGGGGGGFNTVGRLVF
Outline: as §1

USP39 = target: T3, USP39 (UniProt Q53GS9)
T3 sequence (whole entry): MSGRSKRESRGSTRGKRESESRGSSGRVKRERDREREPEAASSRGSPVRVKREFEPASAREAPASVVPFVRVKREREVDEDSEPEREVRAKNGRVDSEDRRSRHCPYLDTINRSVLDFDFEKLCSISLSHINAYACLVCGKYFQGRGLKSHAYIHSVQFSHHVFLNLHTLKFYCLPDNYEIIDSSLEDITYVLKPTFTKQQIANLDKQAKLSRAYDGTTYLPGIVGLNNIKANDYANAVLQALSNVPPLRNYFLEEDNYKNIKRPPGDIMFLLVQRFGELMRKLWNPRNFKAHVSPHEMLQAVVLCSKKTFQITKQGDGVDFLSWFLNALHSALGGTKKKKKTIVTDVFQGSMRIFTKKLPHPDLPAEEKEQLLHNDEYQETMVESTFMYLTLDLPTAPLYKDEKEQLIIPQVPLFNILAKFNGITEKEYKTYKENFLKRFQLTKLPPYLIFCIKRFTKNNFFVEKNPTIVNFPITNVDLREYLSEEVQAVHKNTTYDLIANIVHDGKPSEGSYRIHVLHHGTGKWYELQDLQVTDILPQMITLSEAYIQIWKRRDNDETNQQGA
Outline: as §1

USP4 = target: T4, USP4 (UniProt Q13107)
T4 sequence (whole entry): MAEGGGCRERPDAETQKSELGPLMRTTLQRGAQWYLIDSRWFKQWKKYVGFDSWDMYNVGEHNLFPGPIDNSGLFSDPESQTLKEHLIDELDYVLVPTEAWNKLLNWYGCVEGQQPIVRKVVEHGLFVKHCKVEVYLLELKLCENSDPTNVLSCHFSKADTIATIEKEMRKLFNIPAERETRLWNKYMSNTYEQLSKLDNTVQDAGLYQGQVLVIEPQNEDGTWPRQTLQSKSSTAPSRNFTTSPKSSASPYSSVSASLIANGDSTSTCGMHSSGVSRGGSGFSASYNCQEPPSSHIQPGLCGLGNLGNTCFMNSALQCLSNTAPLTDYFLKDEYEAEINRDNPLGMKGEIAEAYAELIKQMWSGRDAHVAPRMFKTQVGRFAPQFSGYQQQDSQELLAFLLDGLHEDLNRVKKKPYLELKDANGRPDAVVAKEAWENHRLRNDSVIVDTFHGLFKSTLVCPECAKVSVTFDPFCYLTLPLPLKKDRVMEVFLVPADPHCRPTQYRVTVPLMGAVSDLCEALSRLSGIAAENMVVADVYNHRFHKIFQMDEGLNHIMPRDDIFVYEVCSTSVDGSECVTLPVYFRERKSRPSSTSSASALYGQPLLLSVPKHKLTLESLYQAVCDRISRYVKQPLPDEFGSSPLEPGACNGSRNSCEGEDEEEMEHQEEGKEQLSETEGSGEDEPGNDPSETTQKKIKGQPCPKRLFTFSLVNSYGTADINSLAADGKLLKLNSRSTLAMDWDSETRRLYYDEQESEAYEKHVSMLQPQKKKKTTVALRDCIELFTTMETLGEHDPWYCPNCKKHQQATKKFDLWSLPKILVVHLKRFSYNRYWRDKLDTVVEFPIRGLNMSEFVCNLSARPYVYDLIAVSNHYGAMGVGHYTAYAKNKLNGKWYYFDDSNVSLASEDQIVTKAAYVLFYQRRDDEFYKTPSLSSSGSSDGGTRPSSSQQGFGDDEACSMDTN
Outline: as §1

Measured: log2 ratio of Biotin-Ahx-Ub-VS probe labelling

Cl.O=C(CCl)NCc1ccnc(Oc2ccccc2F)c1
inactive: USP34 -0.267 | USP36 0.0203 | USP38 -0.00457 | USP39 0.295 | USP4 -0.0201
